Assay results published in the supplement of paper PMC8728848.
Only a selection was taken, and the strongest signals are over-represented in it overall.

Key:
Assay in all cases: glycan array binding signal (z-score within array); higher = stronger binding
Settings in all cases: glycan notation: IUPAC condensed, linker removed
[1] = biological target: Fuc(a1-2)Gal(b1-3)GalNAc(b1-3)Gal(a1-4)Gal(b1-4)Glc
How it was run: (§1)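 From the Consortium for Functional Glycomics database, 3228 arrays were curated, keeping only those whose protein sequence was available. Binding is given as a within-array Z-score averaged across arrays sharing a protein sequence and across linkers. Negative Z-scores can be read as non-binding.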

[2] = biological target: Fuc(a1-2)Gal(b1-3)GalNAc(b1-4)[Neu5Ac(a2-3)]Gal(b1-4)Glc
How it was run: as §1

Fuc(a1-2)Gal(b1-3)GlcNAc = biological target: Fuc(a1-2)Gal(b1-3)GlcNAc
How it was run: as §1

[3] = biological target: Fuc(a1-2)Gal(b1-3)[Fuc(a1-4)]GlcNAc(b1-3)[Fuc(a1-3)[Gal(b1-4)]GlcNAc(b1-6)]Gal(b1-4)Glc
How it was run: as §1

[4] = biological target: Fuc(a1-2)Gal(b1-4)GlcNAc(b1-3)GalNAc
How it was run: as §1

[5] = biological target: Fuc(a1-2)Gal(b1-4)[Fuc(a1-3)]GlcNAc(b1-3)GalNAc
How it was run: as §1

[6] = biological target: Fuc(a1-2)[Gal(a1-3)]Gal(b1-3)GlcNAc(b1-2)Man(a1-3)[Fuc(a1-2)[Gal(a1-3)]Gal(b1-3)GlcNAc(b1-2)Man(a1-6)]Man(b1-4)GlcNAc(b1-4)[Fuc(a1-6)]GlcNAc
How it was run: as §1

[7] = biological target: Fuc(a1-2)[Gal(a1-3)]Gal(b1-4)Glc
How it was run: as §1

[8] = biological target: Fuc(a1-2)[GalNAc(a1-3)]Gal(b1-4)GlcNAc(b1-2)Man(a1-3)[Fuc(a1-2)[GalNAc(a1-3)]Gal(b1-4)GlcNAc(b1-2)Man(a1-6)]Man(b1-4)GlcNAc(b1-4)[Fuc(a1-6)]GlcNAc
How it was run: as §1

[9] = biological target: Fuc(a1-3)[Gal(b1-4)]GlcNAc(b1-2)Man(a1-3)[Fuc(a1-3)[Gal(b1-4)]GlcNAc(b1-2)Man(a1-6)]Man(b1-4)GlcNAc(b1-4)[Fuc(a1-6)]GlcNAc
How it was run: as §1

Gal(a1-2)Gal = biological target: Gal(a1-2)Gal
How it was run: as §1

[10] = biological target: Gal(a1-3)Gal(b1-4)GlcNAc(b1-3)GalNAc
How it was run: as §1

[11] = biological target: Gal(a1-3)Gal(b1-4)[Fuc(a1-3)]GlcNAc
How it was run: as §1

[12] = biological target: Gal(a1-4)Gal(b1-4)GlcNAc(b1-2)Man(a1-3)[Gal(a1-4)Gal(b1-4)GlcNAc(b1-2)Man(a1-6)]Man(b1-4)GlcNAc(b1-4)GlcNAc
How it was run: as §1

[13] = biological target: Gal(b1-3)GalNAc(b1-4)[Neu5Ac(a2-3)]Gal(b1-4)Glc
How it was run: as §1

[14] = biological target: Gal(b1-3)GlcNAc(b1-2)Man(a1-3)[Gal(b1-3)GlcNAc(b1-2)Man(a1-6)]Man(b1-4)GlcNAc(b1-4)GlcNAc
How it was run: as §1

[15] = biological target: Gal(b1-3)GlcNAc(b1-3)Gal(b1-3)GlcNAc
How it was run: as §1

[16] = biological target: Gal(b1-3)GlcNAc(b1-3)Gal(b1-4)[Fuc(a1-3)]GlcNAc(b1-6)[Gal(b1-3)GlcNAc(b1-3)]Gal(b1-4)Glc
How it was run: as §1

Gal(b1-4)GlcNAc(b1-2)Man = biological target: Gal(b1-4)GlcNAc(b1-2)Man
How it was run: as §1

[17] = biological target: Gal(b1-4)GlcNAc(b1-2)[Gal(b1-4)GlcNAc(b1-4)]Man(a1-3)[Gal(b1-4)GlcNAc(b1-2)[Gal(b1-4)GlcNAc(b1-6)]Man(a1-6)]Man(b1-4)GlcNAc(b1-4)GlcNAc
How it was run: as §1

[18] = biological target: Gal(b1-4)GlcNAc(b1-3)Gal(b1-3)GlcNAc
How it was run: as §1

[19] = biological target: Gal(b1-4)GlcNAc(b1-3)Gal(b1-4)[Fuc(a1-3)GlcNAc(b1-6)]Gal(b1-4)Glc
How it was run: as §1

Gal6S(b1-4)Glc = biological target: Gal6S(b1-4)Glc
How it was run: as §1

GalNAc(b1-6)GalNAc = biological target: GalNAc(b1-6)GalNAc
How it was run: as §1

GlcA(b1-3)Gal = biological target: GlcA(b1-3)Gal
How it was run: as §1

[20] = biological target: GlcNAc(a1-4)Gal(b1-3)GlcNAc
How it was run: as §1

[21] = biological target: GlcNAc(a1-4)Gal(b1-4)GlcNAc(b1-3)Gal(b1-4)Glc
How it was run: as §1

[22] = biological target: GlcNAc(a1-4)Gal(b1-4)GlcNAc(b1-3)Gal(b1-4)GlcNAc
How it was run: as §1

[23] = biological target: GlcNAc(a1-6)Gal(b1-4)GlcNAc
How it was run: as §1

[24] = biological target: GlcNAc(b1-2)Man(a1-3)[GlcNAc(b1-2)Man(a1-6)]Man(b1-4)GlcNAc(b1-4)[Fuc(a1-6)]GlcNAc
How it was run: as §1

[25] = biological target: GlcNAc(b1-4)GlcNAc(b1-4)GlcNAc
How it was run: as §1

Kdn(a2-3)Gal(b1-4)GlcNAc = biological target: Kdn(a2-3)Gal(b1-4)GlcNAc
How it was run: as §1

[26] = biological target: Man(a1-2)Man(a1-6)[Man(a1-3)]Man(a1-6)[Man(a1-2)Man(a1-2)Man(a1-3)]Man
How it was run: as §1

[27] = biological target: Man(a1-3)[Man(a1-6)]Man(a1-6)[Man(a1-3)]Man(b1-4)GlcNAc(b1-4)GlcNAc
How it was run: as §1

Man(a1-6)Man = biological target: Man(a1-6)Man
How it was run: as §1

Man(b1-4)GlcNAc = biological target: Man(b1-4)GlcNAc
How it was run: as §1

[28] = biological target: Neu5Ac(a2-3)Gal(b1-3)GalNAc(b1-4)[Neu5Ac(a2-3)]Gal(b1-4)Glc
How it was run: as §1

[29] = biological target: Neu5Ac(a2-3)Gal(b1-4)GlcNAc(b1-2)Man(a1-3)[Neu5Ac(a2-6)Gal(b1-4)GlcNAc(b1-2)Man(a1-6)]Man(b1-4)GlcNAc(b1-4)GlcNAc
How it was run: as §1

[30] = biological target: Neu5Ac(a2-3)Gal(b1-4)GlcNAc(b1-3)Gal(b1-3)GlcNAc
How it was run: as §1

[31] = biological target: Neu5Ac(a2-3)Gal(b1-4)[Fuc(a1-3)]GlcNAc(b1-3)Gal(b1-4)[Fuc(a1-3)]GlcNAc(b1-3)Gal(b1-4)[Fuc(a1-3)]GlcNAc
How it was run: as §1

[32] = biological target: Neu5Ac(a2-6)Gal(b1-4)GlcNAc(b1-3)Gal(b1-4)GlcNAc(b1-3)Gal(b1-4)GlcNAc
How it was run: as §1

B1: CD72 ectodomain (Homo sapiens), P21854 (protein)
chain: RYLQVSQQLQQTNRVLEVTNSSLRQQLRLKITQLGQSAEDLQGSRRELAQSQEALQVEQRAHQAAEGQLQACQADRQKTKETLQSEEQQRRALEQKLSNMENRLKPFFTCGSADTCCPSGWIMHQKSCFYISLTSKNWQESQKQCETLSSKLATFSEIYPQSHSYYFLNSLLPNGGSGNSYWTGLSSNKDWKLTDDTQRTRTYAQSSKCNKVHKTWSWWTLESESCRSSLPYICEMTAFRFPD
[1]
  glycan array binding signal (z-score): -0.867
[2]
  glycan array binding signal (z-score): 0.01
Fuc(a1-2)Gal(b1-3)GlcNAc
  glycan array binding signal (z-score): 1.12
[3]
  glycan array binding signal (z-score): -0.186
[4]
  glycan array binding signal (z-score): 1.08
[5]
  glycan array binding signal (z-score): 5.72
[6]
  glycan array binding signal (z-score): 2.7
[7]
  glycan array binding signal (z-score): 0.3
[8]
  glycan array binding signal (z-score): 0.886
[9]
  glycan array binding signal (z-score): 0.575
Gal(a1-2)Gal
  glycan array binding signal (z-score): 0.56
[10]
  glycan array binding signal (z-score): -1.69
[11]
  glycan array binding signal (z-score): 1.45
[12]
  glycan array binding signal (z-score): 0.8
[13]
  glycan array binding signal (z-score): 1.16
[14]
  glycan array binding signal (z-score): 1.6
[15]
  glycan array binding signal (z-score): -0.958
[16]
  glycan array binding signal (z-score): 2.26
Gal(b1-4)GlcNAc(b1-2)Man
  glycan array binding signal (z-score): 0.51
[17]
  glycan array binding signal (z-score): -0.561
[18]
  glycan array binding signal (z-score): -0.795
[19]
  glycan array binding signal (z-score): -0.359
Gal6S(b1-4)Glc
  glycan array binding signal (z-score): -0.925
GalNAc(b1-6)GalNAc
  glycan array binding signal (z-score): -0.435
GlcA(b1-3)Gal
  glycan array binding signal (z-score): 2.21
[20]
  glycan array binding signal (z-score): -1.11
[21]
  glycan array binding signal (z-score): 0.006
[22]
  glycan array binding signal (z-score): 4.25
[23]
  glycan array binding signal (z-score): 4.24
[24]
  glycan array binding signal (z-score): 2.59
[25]
  glycan array binding signal (z-score): 0.82
Kdn(a2-3)Gal(b1-4)GlcNAc
  glycan array binding signal (z-score): 0.726
[26]
  glycan array binding signal (z-score): -0.32
[27]
  glycan array binding signal (z-score): 0.977
Man(a1-6)Man
  glycan array binding signal (z-score): -0.096
Man(b1-4)GlcNAc
  glycan array binding signal (z-score): 2.32
[28]
  glycan array binding signal (z-score): -0.087
[29]
  glycan array binding signal (z-score): 0.127
[30]
  glycan array binding signal (z-score): 1.03
[31]
  glycan array binding signal (z-score): 1.73
[32]
  glycan array binding signal (z-score): 0.371
